# According to ChEMBL document CHEMBL3433997, “St. Jude Leishmania screening dataset” (2016):
# What was measured:
# Format in all cases: functional
# [1] = molecular target: Solute carrier family 2, facilitated glucose transporter member 1 (Homo sapiens) (UniProt P11166); assay: ST_JUDE_LEISH: Cytotoxicity at 2uM final concentration against transgenic Leishmania Mexicana promastigotes LmGLUT1 that are glucose transport deficient and complemented with the human glucose transporter GLUT1. Activity is measured by DNA content using SYBR green in vitro
# Sequence of Solute carrier family 2, facilitated glucose transporter member 1 (Homo sapiens) (P11166 whole entry): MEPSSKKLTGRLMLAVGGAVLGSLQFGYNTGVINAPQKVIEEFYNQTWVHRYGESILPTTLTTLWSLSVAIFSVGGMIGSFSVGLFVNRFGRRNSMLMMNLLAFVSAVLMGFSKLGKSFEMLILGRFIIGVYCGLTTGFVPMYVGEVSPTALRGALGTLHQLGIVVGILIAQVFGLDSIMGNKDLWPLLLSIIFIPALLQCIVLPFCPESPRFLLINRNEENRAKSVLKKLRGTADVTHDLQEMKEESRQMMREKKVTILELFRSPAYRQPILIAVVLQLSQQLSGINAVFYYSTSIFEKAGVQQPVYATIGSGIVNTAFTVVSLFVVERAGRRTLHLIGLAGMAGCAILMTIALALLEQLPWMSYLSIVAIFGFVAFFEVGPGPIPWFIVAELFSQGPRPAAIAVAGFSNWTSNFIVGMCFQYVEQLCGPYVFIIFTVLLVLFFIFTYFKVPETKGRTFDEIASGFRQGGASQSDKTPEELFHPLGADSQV
# [2] = molecular target: Hexose transporter 1 (Plasmodium falciparum) (UniProt O97467); assay: ST_JUDE_LEISH: Cytotoxicity at 2uM final concentration against transgenic Leishmania Mexicana promastigotes LmPfHT that are glucose transport deficient and complemented with the Plasmodium falciparum hexose transporter. Activity is measured by DNA content using SYBR green in vitro
# [3] = molecular target: Glucose transporter (Leishmania mexicana) (UniProt O61059); assay: ST_JUDE_LEISH: Cytotoxicity at 2uM final concentration against transgenic Leishmania Mexicana promastigotes LmGT2 that are glucose transport deficient and complemented with the L. Mexicana glucose transporter 2. Activity is measured by DNA content using SYBR green in vitro
Compound,inhibition [1],inhibition [2],inhibition [3]
CCOc1cc(Cc2cnc(N)nc2N)cc(Br)c1OC,0.49%,2.73%,2.29%
FC(F)(F)c1cccc(CNCC2CCN(CC3CCCCC3)CC2)c1,-0.93%,-0.13%,0.34%
COc1ccc(CN2CCN(CCCCNC(=O)c3ccc(NC(=O)c4ccc(Cl)cc4)cc3)CC2)c(OC)c1,6.23%,4.9%,6.03%
CC(=O)N(C)c1ccc(C(=O)Nc2cccc(-c3cccc(-c4nc5cc(C(F)(F)F)ccc5[nH]4)c3)c2)cc1,8.18%,7.82%,5.77%
O=C(NC1CCN(c2ccnc3cc(Cl)ccc23)C1)c1cccc(F)c1 (stereo unspecified),0.95%,1.46%,1.42%
CCNc1cc(C)nc(Nc2ccc(NC(=O)c3ccccc3Br)cc2)n1,8.09%,9.16%,4.36%
O=C(NCC(CCCN1CCC(c2c[nH]c3ccccc23)CC1)c1ccccc1)Nc1ccc(Cl)c(Cl)c1 (stereo unspecified),4.09%,2.82%,2.69%
CC(C)(C)c1ccc(CN2CCCCC(NC(=O)c3cc(-c4cccc(F)c4)cs3)C2)cc1 (stereo unspecified),-2.41%,-3.63%,-0.11%
N=c1n(Cc2ccc(Cl)cc2)c2ccccc2n1CC(O)c1ccc(Cl)c(Cl)c1 (stereo unspecified),0.04%,1.87%,-1.55%
c1ccc(CNCc2cccc(-c3csc(-c4nc5ccccc5[nH]4)c3)c2)cc1,4.56%,5.03%,3.11%
CC(C)C[C@H](NC(=O)[C@H](Cc1ccccc1)N(C[C@H](Cc1ccccc1)NC(=O)OC(C)(C)C)C(=O)C(F)(F)F)C(=O)NC1CCN(Cc2ccccc2)CC1,5.24%,5.7%,4.2%
COc1ccc2nc(-c3cc(-c4ccc(NC(=O)C(C)C)cc4)cnc3N)[nH]c2c1,20.8%,40.7%,12.9%
CCCN(CCC)S(=O)(=O)c1ccc(C(=O)Nc2nc3ccc(-c4cc(=O)[nH]c(Nc5ccccc5Cl)n4)cc3[nH]2)cc1,4.09%,5.1%,4.26%
COc1cccc(C(=O)NC(NC(=S)Nc2ccc(OC)cc2[N+](=O)[O-])C(Cl)(Cl)Cl)c1 (stereo unspecified),-1.36%,0.44%,-2.26%
COc1ccc2nccc([C@@H](O)CN3CCC(CO)(NCc4cc5ccccc5o4)CC3)c2c1,7.99%,13.3%,1.76%
N#Cc1ccc(C(=O)Nc2ccc(-c3cccc(CN4CCCC4)c3)cc2)cc1,4.22%,1.49%,-0.82%
Cc1cc2nc(-c3ccc(C(=O)NCc4ccc(Cl)c(Cl)c4)cc3)[nH]c2cc1C,4.77%,4.64%,2.9%
N#Cc1ccc(N(CCOc2ccc(Cl)cc2)Cc2ccccc2C(F)(F)F)cc1C(F)(F)F,-1.04%,-1.88%,-1.54%
Cn1c(N=C2NC3(c4ccccn4)NC(=Nc4nc5ccccc5n4C)NC3(c3ccccn3)N2)nc2ccccc21 (stereo unspecified),1.54%,2.5%,0.64%
COc1ccc(C(=O)Nc2ccc3nc(N4CCCCC4)cc(C)c3c2)cc1OC,1.54%,-0.36%,0.56%
O=C(Cn1c(SCc2cccc(F)c2F)cc(=O)c2ccccc21)N(CCN1CCCCC1)Cc1ccc(-c2ccc(C(F)(F)F)cc2)cc1,-1.53%,-1.37%,-1.85%
Cc1cc(N2CCCCC2)nc2ccc(NC(=O)c3cc(=O)c4ccccc4o3)cc12,5.94%,7.2%,0.66%
COc1ccc(NC(=O)/C=C/c2ccccc2Cl)cc1OCCN1CCC(c2nc3ccccc3[nH]2)CC1,3.22%,1.68%,2.78%
Cc1ccc(-c2cnc(N)c3cc(-c4ccnc(N)n4)ccc23)cc1,-0.17%,-2.15%,-1.88%

Compound,inhibition [1],inhibition [2],inhibition [3]
COc1ccc(CNCCCCCCNCCc2ccc(Cl)cc2)cc1OC,1.25%,1.81%,3.24%
O=C(c1ccc([N+](=O)[O-])o1)N1CCN(c2nc3c(F)cc(F)cc3s2)CC1,21%,6.03%,7.31%
Fc1ccc2[nH]c(-c3cccc(-c4cccc(CNCCN5CCNCC5)c4)c3)nc2c1,2.5%,2.3%,0.88%
Nc1ccc2c(N)c3ccccc3nc2c1,0.33%,0.2%,-1.77%
c1cc(CN2CCCCC2)cc(-c2ccc(-c3nc4ccccc4[nH]3)cc2)c1,-0.4%,2.76%,-1.06%
CC(C)(C)NCCN(Cc1ccc(-c2ccc(C(F)(F)F)cc2)cc1)C(=O)Cn1c(CCc2cccc(F)c2F)nc(=O)c2c1CCC2,6.13%,7.22%,7.29%
CCC[C@@H]([C@@H](CC(C)C)C(=O)N[C@H](C(=O)Nc1nccs1)C(C)(C)SCCNC(=O)OCC)N(O)C=O,2.68%,4.73%,3.58%
Cc1cc(NC(=O)Nc2ccc3sccc3c2)c2ccccc2n1,2.24%,2.66%,0.53%
CCOC(=O)c1cnc2c(OC)cc(OC)c(Cl)c2c1Nc1cccc(C)c1C,0.67%,-0.69%,-6.14%
Cc1ccnc(NC(c2ccc(Cl)c([N+](=O)[O-])c2)c2ccc3cccnc3c2O)c1 (stereo unspecified),0.43%,-0.87%,-1.39%
CCN(CCCN1CCCCC1)c1cc(C)nc(Nc2ccc(Cl)cc2)n1,1.87%,2.6%,1.8%
COC(=O)c1cc(C(=O)CN(Cc2ccccc2)C(C)C)ccc1O,4.78%,5.9%,4.16%
N=C(N)c1cccc(-c2cc(-c3cccc(C(=N)N)c3)on2)c1,0.92%,2.23%,-0.32%
N#Cc1cccc(NC(=O)Nc2cccc(-c3cccc(-c4nc5cc(F)ccc5[nH]4)c3)c2)c1,9.7%,7.87%,8.96%
Cc1ccc(Nc2nc(C)cc(NC3CCN(C)CC3)n2)cc1,1.14%,3.12%,5.43%
CC1CCN(C(=O)C(Cc2c[nH]c3ccccc23)NS(=O)(=O)c2ccc(Cl)cc2)CC1 (stereo unspecified),0.31%,1.31%,-0.09%
CN(CCN1CCC(c2c[nH]c3ccccc23)CC1)c1ccc(-c2nc3cc(Cl)c(Cl)cc3[nH]2)cc1,2.04%,0.16%,0.74%
CC(C)Sc1nc2c(c(=O)n1CCc1ccccc1)C1(CCCCC1)Cc1ccccc1-2,-1.26%,-1.14%,-0.83%
Nc1nc(N)c2c3c(cnc2n1)CCCC3,9.74%,9.11%,10.8%
CNC(=O)c1cncc(/C=C/c2ccccc2S(N)(=O)=O)c1,-0.22%,4.59%,-0.59%
Cc1ccccc1C1CCN(C2CCC(NC(=O)/C=C/c3ccc(F)cc3)CC2)CC1 (stereo unspecified),-1.42%,-0.14%,0.53%
Cc1cccc2nc(-c3ccc(-c4cccc(CN5CCCC(N)C5)c4)s3)[nH]c12 (stereo unspecified),12.7%,11.2%,11.7%
NCc1cccc(-c2cccc(CNC3CCN(Cc4ccccc4)CC3)c2)c1,6.06%,5.41%,-0.37%
Cc1cccc2nc(-c3ccc(-c4ccc(CNCC(C)C)cc4)cc3)[nH]c12,15.3%,13.6%,8.18%

Compound,inhibition [1],inhibition [2],inhibition [3]
Cc1ccc(Cn2c(N3CCC(C(=O)NCc4cccs4)CC3)nc3ccccc32)cc1,1.76%,2.67%,7.85%
N=C(NC1CC1)c1ccc2[nH]c(CCCCCc3nc4cc(C(=N)NC5CC5)ccc4[nH]3)nc2c1,-1.14%,-0.68%,1.61%
CC1CCN(Cc2c(O)ccc3c(CN4CCC(C)CC4)c(O)ccc23)CC1,4.79%,6.78%,6.37%
COc1ccc2nccc([C@@H](O)CN3CCC(NC(=O)C(c4cccs4)N4CCN(c5ccc(F)cc5)CC4)CC3)c2c1 (stereo partly specified),5%,3.71%,4.65%
CC(C)(C)c1ccc(CNC(=O)c2cc(CNC3CCC(N)CC3)ccc2O)cc1 (stereo unspecified),0.08%,-1.35%,0.99%
Cc1ccc(C(=O)Cn2nc(-c3ccc(C)c(S(=O)(=O)N4CCCC4)c3)ccc2=O)cc1,1.61%,0.61%,2.62%
Cc1cc(Nc2cccc(C(F)(F)F)c2)nc(NCc2ccccc2)n1,29.6%,42.8%,10.1%
NC1CCN(Cc2ccc(-c3cccc(-c4nc5cc(F)ccc5[nH]4)c3)cc2)C1 (stereo unspecified),16.9%,14.7%,12.8%
CC(NC(=O)c1ccc(O)c(-c2ccc(Cl)c(Cl)c2)c1)C(=O)NCCN1CCCCC1 (stereo unspecified),-0.39%,1.71%,0.47%
CC(=O)Nc1nc(C(=O)Nc2cccc(-c3ccc(-c4nc5cccc(C)c5[nH]4)s3)c2)cs1,6.86%,11.9%,8.32%
O=C(Nc1ccc(Cl)cc1)Nc1cccc(-c2cccc(-c3nc4cc(F)ccc4[nH]3)c2)c1,7%,6.99%,6.45%
CCOC(=O)c1cccc(NC(=N)Nc2nc(C)cc(NCCc3ccccc3)n2)c1,7.04%,7.16%,5.39%
COc1ccc(-c2nonc2NC(=O)c2cccc(C)c2)cc1OC,11.9%,10.7%,10.1%
CN1CCN(c2cc3c(cc2Cl)CCN3C(=O)Cc2ccc(NC(=O)Nc3cccc4ccccc34)cc2)CC1,0.87%,1.55%,-1.64%
CCCCN(CCCC)CCCN(CCCN(CCCC)CCCC)c1cc(C)nc(Nc2ccc(Cl)cc2)n1,-0.03%,0.22%,0.44%
COc1ccc2ncc(Cl)c(CCN3CCC(NCc4ccc5c(n4)NC(=O)CO5)CC3)c2c1,7.95%,5.92%,6.59%
N#Cc1cccc(Nc2nccc(NCC(O)c3ccccc3C(F)(F)F)n2)c1 (stereo unspecified),9.64%,7.25%,3.83%
CN/C(=N\O)NCCN(C)C,3.01%,4.18%,3.91%
Oc1ccc(CCCNc2nc(NCc3ccccc3-c3ccccc3)nc(N3CCNCC3)n2)cc1,-0.81%,-2.76%,1.36%
COc1ccc2ncc(F)c(CCN3CC[C@@H](CNCc4ccc5c(c4C)OCCO5)C3)c2n1,27.8%,35.3%,52.1%
Nc1cc(-c2ccc3ccccc3c2)nc2ccccc12,31.2%,26.8%,13.7%
Cc1cc(CNCCCCCCNCc2cccc([N+](=O)[O-])c2)ccc1O,10.5%,9.56%,9.64%
CN1CCCN(Cc2cccc(-c3cccc(NS(=O)(=O)c4cccc5cccnc45)c3)c2)CC1,10.4%,10.8%,2.53%
O=C(c1ccc(O)c(-c2cc(Cl)cc(Cl)c2)c1)N(CCO)CCO,2.23%,1.98%,3.14%
